# The list is not random: actives were taken first. Their share in the collection is about 3.5%.
# BoNT A protease – inhibitors of Botulinum neurotoxin A light chain protease. multiplex microsphere protease substrate cleavage, flow cytometry. inhibition, % at 10 µM. 360,000 compounds, 0.17% hits. AID 588499
# Anthrax LF prot – blocks Bacillus anthracis lethal factor protease | 360,000 compounds, 0.12% hits | P15917 | multiplex microsphere protease cleavage assay, LF | inhibition, % at 10 µM
# Target sequence (P15917 whole entry, looked up): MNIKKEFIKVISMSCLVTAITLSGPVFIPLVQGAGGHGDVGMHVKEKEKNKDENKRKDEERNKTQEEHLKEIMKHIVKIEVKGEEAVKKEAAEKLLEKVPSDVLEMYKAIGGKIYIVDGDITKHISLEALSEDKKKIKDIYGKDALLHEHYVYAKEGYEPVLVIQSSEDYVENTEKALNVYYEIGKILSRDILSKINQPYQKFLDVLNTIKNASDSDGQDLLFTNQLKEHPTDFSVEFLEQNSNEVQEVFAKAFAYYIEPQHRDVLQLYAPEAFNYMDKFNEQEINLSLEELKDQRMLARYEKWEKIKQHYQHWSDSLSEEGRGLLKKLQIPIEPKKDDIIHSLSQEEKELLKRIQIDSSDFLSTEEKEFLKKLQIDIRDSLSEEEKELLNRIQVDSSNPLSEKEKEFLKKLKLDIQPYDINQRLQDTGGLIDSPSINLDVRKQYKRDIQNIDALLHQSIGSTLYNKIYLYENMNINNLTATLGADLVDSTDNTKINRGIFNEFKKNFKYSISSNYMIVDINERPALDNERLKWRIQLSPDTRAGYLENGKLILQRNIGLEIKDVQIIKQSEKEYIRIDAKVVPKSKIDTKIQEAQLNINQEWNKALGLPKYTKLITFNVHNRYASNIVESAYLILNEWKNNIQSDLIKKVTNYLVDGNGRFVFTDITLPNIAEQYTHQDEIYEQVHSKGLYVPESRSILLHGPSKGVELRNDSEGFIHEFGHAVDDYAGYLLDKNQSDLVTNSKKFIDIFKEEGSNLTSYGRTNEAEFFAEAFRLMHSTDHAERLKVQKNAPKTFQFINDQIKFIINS
# BoNT F protease – BoNT F light chain protease inhibition | Multiplex microsphere protease cleavage assay, flow cytometry | inhibition, % at 10 µM | 360,000 compounds, 0.22% hits; in the data active means inhibition above about 35%, passing the limit was not always enough; inconclusive means no clear call, values can overlap the other calls
# Autofluor counter – compound fluorescence in toxin protease inhibitor counterscreen. compound autofluorescence counterscreen, microsphere flow cytometry; active compounds read high. AID 624483. fluorescence intensity (concentration not given with the values). 360,000 compounds, 3.1% hits; in the data active means fluorescence intensity above about 16000; inconclusive means no clear call, values can overlap the other calls
# SARS 3CLpro inh – SARS-CoV 3CLpro protease inhibition; inhibition, % at 6 µM; 290,000 compounds, 0.14% hits; recombinant SARS-CoV 3CLpro, quenched FRET peptide cleavage; AID 1706; in the data active means inhibition above about 12%
# Numbers stand for hits; 0 = inactive; ? = inconclusive; - = no result given. Unless noted, no stated cut-off is given here; in the data, active means inhibition above about 30%; inconclusive means no clear call, values can overlap the other calls; inactive means below that.
SMILES,BoNT A protease,Anthrax LF prot,BoNT F protease,Autofluor counter,SARS 3CLpro inh
Cc1ccc2nc(-c3ccccn3)c(Nc3ccccc3C)n2c1,0,0,0,0,0
CCC[C@@H](CN1CCC[C@H]1CN1C(N)=NC[C@H]1C(C)C)N1C[C@@H](Cc2ccccc2)N(CCCC2CCCC2)C1=N,0,0,0,0,-
Fc1ccc(CN2CCCCCCC2)cc1F,0,0,0,16629,0
O=S(=O)(Nc1ccccc1F)c1ccc(Cl)nc1,0,0,0,0,-
CCOC(=O)N1CCN(c2nc(-c3ccco3)cc(C(F)(F)F)n2)CC1,0,0,0,0,0
Cc1cc(C)c2c(=O)[nH][nH]c2n1,0,0,0,0,-
O=C(Cn1nc(C(F)(F)F)c2c1CCCC2)N1CCOCC1,0,0,0,0,0
O=C(c1ccc(C(=O)N2CCCCCC2)cc1)N1CCCCCC1,0,0,0,0,0
Cc1ccc(NC(=O)c2ccc3c(c2)C(=O)N(CC2CCCO2)C3=O)cc1C (centres undefined),0,0,0,0,0
COC(=O)c1c2c(nc3ccccc13)CCC2,0,0,0,?,0
CCOc1ccccc1N1CCN(Cc2cccc(OC)c2O)CC1,?,0,0,17870,0
COc1cccc(C=NNc2ccc([N+](=O)[O-])cn2)c1OC,0,0,0,0,-
Clc1ccc(CSc2snnc2-c2ccccc2)cc1,?,?,?,?,0
CC(C)(C)C(=O)N1CCN(C(=O)c2ccco2)CC1,0,0,0,0,0
CCOc1ccc(-c2noc(CCC(N)=O)n2)cc1OCC,0,0,0,21943,0
CC1CCc2sc(C(=O)NCc3ccc(F)cc3)cc2C1 (centres undefined),?,0,0,24108,0
O=C(O)/C=C/C(=O)N1N=C(c2ccco2)CC1c1ccco1 (centres undefined),0,0,0,0,0
Cc1cc(C)n2c(SCc3ccc(C#N)cc3)nnc2n1,0,0,0,22207,0
CCCc1nc2ccccc2[nH]1,0,0,0,0,0
CCOC(=O)Cc1csc(NC(=O)CSc2nnc(-c3ccc(OC)cc3)n2C)n1,?,0,0,20591,0
Cc1cc(C)cc(C(=O)N2CCCCCC2)c1,0,0,0,23038,0
CC(C)OCCCNC(=O)C1CC(=O)N(CCc2ccc(F)cc2)C1 (centres undefined),0,0,0,0,0
C=CCn1c(CNC(=O)c2ccco2)nnc1SCC(=O)N1c2ccccc2Sc2ccccc21,0,0,0,18468,0
COc1cc([N+](=O)[O-])ccc1NC(=O)C1CCCN(S(C)(=O)=O)C1 (centres undefined),0,0,0,0,-
COc1ccc(/C(C)=N/NC(=O)CNC(=O)Cc2ccccc2)c(OC)c1,0,0,38,0,0
SMILES,BoNT A protease,Anthrax LF prot,BoNT F protease,Autofluor counter,SARS 3CLpro inh
CC(=NCCN1CCCCC1)c1c(O)[nH]c(=O)[nH]c1=O,0,0,0,16267,0
Nc1nnc(Cc2ccc(Cl)cc2Cl)s1,0,0,0,0,0
O=C(c1cccs1)N1CCN(C2CCCCC2)CC1,?,0,0,20556,0
O=C(Nc1ccccn1)C1CCN(S(=O)(=O)c2cccs2)CC1,0,0,0,0,0
O=C(CCc1ccccc1)N1CCN(c2ccc(Cl)cc2)CC1,0,0,0,0,0
Cc1cccn2c(=O)c(C=Nc3ccc(Cl)cc3)c(NCCO)nc12,0,0,0,21575,0
Cc1cc(C(=O)Nc2ccccc2C(F)(F)F)no1,?,0,0,24116,0
COCC(C)NCc1ccc(C)cc1C (centres undefined),0,0,0,18417,0
CCOC(=O)C(/C=C(\C#N)C(=O)OCC)=C(/N)N1CCN(c2ccc(OC)cc2)CC1,0,0,0,0,0
Cc1ccc(-c2cn(S(=O)(=O)c3ccc(C)cc3)nc2N)cc1,0,0,0,24762,0
CSc1ccc(-c2nc(CSCC(=O)NC3CC3)c(C)o2)cc1,0,0,0,0,0
CCOc1ccc(OCCC(=O)N(CCC2=CCCCC2)c2c(N)n(Cc3ccccc3)c(=O)[nH]c2=O)cc1,?,?,?,0,-
O=C(CSc1nnnn1Cc1ccccc1)c1ccccc1,0,0,0,0,0
Cc1cccc(-c2nnc3n2N=C(c2ccccc2)CS3)c1,?,0,0,20710,0
CCOc1ccc(C2=Nn3c(nnc3-c3cccnc3)SC2)cc1,?,0,0,20067,0
O=C(Nc1ccccc1C(F)(F)F)c1cc(-c2ccccc2O)on1,0,0,0,0,0
Cn1cccc1/C=C1/SC(=S)N(CC(=O)O)C1=O,0,0,0,0,0
Cc1ccc(NC(=O)CSc2nc3c(c(=O)[nH]2)CCC3)cc1C,0,0,0,17130,0
NS(=O)(=O)c1ccc(CNC(=O)/C=C/c2cccc([N+](=O)[O-])c2)cc1,0,0,0,19057,0
CCOC(=O)CSc1nnc(CNC(=O)c2cc(OCC)c(OCC)c(OCC)c2)n1C,0,0,0,23875,0
CC(=O)C1C(c2ccncc2)NC(=O)NC1(O)C(F)(F)F (centres undefined),0,0,0,22926,0
Cc1ccn2c(=O)c(C(=O)NCCN3CCOCC3)c(O)nc2c1,0,0,0,0,0
Cc1ccc(NC(=S)NNC(=O)c2c(Cl)c(C)nn2C)cc1,0,0,0,0,0
COc1ccc(F)cc1S(=O)(=O)N1CC(C)CC(C)C1 (centres undefined),0,0,0,20024,0
Cc1cccc(N2CCN(C(=O)c3cn(C)c(=O)c4c3c3ccccc3n4C)CC2)c1C,0,0,0,23203,0
SMILES,BoNT A protease,Anthrax LF prot,BoNT F protease,Autofluor counter,SARS 3CLpro inh
COc1ccccc1NC(=O)CSc1nnc(COc2ccccc2C)o1,0,0,0,0,0
Cc1oc(C)c(C(=O)O)c1COc1ccc(C(=O)O)cc1,0,0,0,0,0
C[C@H](NC(=O)c1ccc(C(C)(C)C)cc1)C(=O)N1CCC2(CC1)NCCc1[nH]cnc12,0,0,0,0,0
Cc1ccc(C2=NN(CC(=O)O)C(=O)CC2)cc1,0,0,50,0,0
COc1ccc(-n2c(SCC(N)=O)nnc2-c2ccccc2F)cc1,0,0,0,16562,0
O=C(Nc1ccccc1)N1CCSc2cc(Cl)ccc21,0,0,0,20918,0
Cc1cc2nc(-c3ccc(F)cc3)c(Cc3ccccc3)n2c(C)c1Br,0,0,0,0,-
COCCCn1nnnc1SCC(=O)Nc1nc2ccccc2s1,0,0,0,0,0
CC(C)C[C@H]1CN([C@@H](CC(C)C)CN2CCC[C@H]2CN2C(=O)C(=O)NC[C@@H]2Cc2ccc(O)cc2)C(=O)C(=O)N1CCc1ccccc1,0,0,0,0,-
O=C(O)CC1S/C(=N\N=C2CCCCCC2)N(c2ccccc2)C1=O (centres undefined),0,0,0,0,0
